We go through 65 molecules from PubChem BioAssay AID709 (SRMLSC, 2007).

Among all 65,000 compounds or so, about 3,600 (5.5%) were called active.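 Rule for the calls: active = at 10 µM, mean starting fluorescence two-fold or more over control wells; inactive = the rest.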 The sample as a whole holds a higher share of actives than the screen did.

The test can be described thus: intrinsic fluorescence of library compounds, ex339/em460 – biochemical, MLSMR library, data from DPM-DC assay, artefact control, profiling panel (AID 709).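 Note: signal is the first read of a kinetic run.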 The conditions noted are these: compound autofluorescence, ex339/em460 nm, NADH buffer; at 10 µM; active compounds read high; 1 = no-compound wells, NADH background.
Regarding `Cc1ccnc(N2CCN(C(=O)CSc3nc4ccccc4nc3N3CCCCC3)CC2)c1`, the fluorescence fold increase was 1.18 (inactive). On to `COC(=O)C1=CN(C)C=C(C(=O)OC)C1c1ccc(Cl)cc1Cl`, for which the fluorescence fold increase is 2.14 (active).

For `COc1ccc(-c2nc(CS(=O)CC(=O)NCc3ccccn3)c(C)o2)cc1` (stereo not given), the fluorescence fold increase is 1 (inactive).

For the molecule `CCOC(=O)C1CCCCN1Cc1ccc(OC)c(OC)c1OC` (stereo not given), the fluorescence fold increase is 1.06 (inactive). On to `COc1ccc(C2CC(c3ccc(C)cc3)Nc3ncnn32)cc1` (stereo not given), for which the fluorescence fold increase was 1.03 (inactive). Take `COC(=O)C1C(=O)CC(C)(O)C(C(=O)OC)C1c1ccc2c(c1)OCO2` (stereo not given): the fluorescence fold increase is 1.09 (inactive). Next, `O=C(NCc1ccccn1)c1ccc2nc(-c3ccco3)c(-c3ccco3)nc2c1`: 1.72 (inactive); `N#Cc1nc(COc2ccc(Cl)cc2)oc1N1CCCC1`: 1.02 (inactive); `CCc1ccc(NC(=O)CSc2nnc(-c3cnccn3)n2Cc2ccco2)cc1`: 1.06 (inactive). As for `Cc1ccc(N(C(=O)CC2NC(=O)NC2=O)C2(C(=O)NC3CCCC3)CCCCC2)cc1` (stereo not given), the fluorescence fold increase is 1.11 (inactive). Consider `COC(=O)c1c(NC(=O)CSc2nncs2)sc2c1CCCCC2`, for which the fluorescence fold increase was 1.1 (inactive). Consider `CN1CCN(Cc2c(O)ccc3c2oc(=O)c2ccccc23)CC1`, for which the fluorescence fold increase is 1.15 (inactive). As for `CCC1(C)N(O)C(C)(C)C(c2ccc(OC)cc2)=[N+]1[O-]` (stereo not given), the fluorescence fold increase was 1.08 (inactive). Consider `CC(Sc1nc2ccccc2c(=O)n1Cc1ccco1)C(=O)c1ccccc1` (stereo not given), for which the fluorescence fold increase was 1.1 (inactive). `O=C1CC(c2cccc(Br)c2)C2=C(CCCC2=O)N1` (stereo not given): the fluorescence fold increase is 2.04 (active). Next, `N#C/C=C1\Sc2ccccc2C(=O)N1CC(=O)N1CCN(S(=O)(=O)c2ccccc2)CC1`: 1.1 (inactive); `CSc1nnc(-c2ccncc2)n1CCCN1CCCC1=O`: 0.81 (inactive). Regarding `COc1ccccc1C1/C(=C(/O)c2ccc(OC(C)C)cc2)C(=O)C(=O)N1c1cc(C)on1` (stereo not given), the fluorescence fold increase is 1.06 (inactive).

As to `COc1cc2[nH]c(=O)n(CCC(=O)NC3CCN(Cc4ccccc4)CC3)c(=O)c2cc1OC`, the fluorescence fold increase is 1.46 (inactive). On to `O=C(NC1CCCCC1)c1ccc2c(=O)n(CC3CCCO3)c(=O)[nH]c2c1` (stereo not given), for which the fluorescence fold increase is 2.11 (active). The value for `Cc1coc2c(O)cc3c(c12)OC1(N2CCCCC2)C(=O)NCCCC31` (stereo not given) was 1.1 (inactive); that for `CCOC(=O)c1nc(N)sc1C(=O)OCC` was 1.12 (inactive); that for `CCOC(=O)CSc1nccc(N(C)C)c1C#N` was 1.09 (inactive). Next, `CCOC(=O)C1CCN(C(=O)Cn2cc(C#N)c3ccccc32)CC1`: 1.19 (inactive); `Cc1cc2nc(-c3ccc(NC(=O)c4cccnc4)cc3)oc2cc1C`: 2.26 (active).

As to `COc1cccc(NC(=O)C(C)Oc2ccccc2)c1` (stereo not given), the fluorescence fold increase is 1.11 (inactive). As to `O=C(Nc1ccc(-c2nnc(-c3ccccc3)o2)cc1)C1CCCO1` (stereo not given), the fluorescence fold increase is 1.79 (inactive). In the case of `Cc1cccn2c(=O)c3cc(C(=O)NCc4ccccn4)n(C)c3nc12`, the fluorescence fold increase was 5.03 (active). Take `O=C(Nc1ncc2c(n1)CC(c1ccco1)CC2=O)c1ccc(Cl)cc1` (stereo not given): the fluorescence fold increase was 1.05 (inactive). For the molecule `Cc1ccc2c(c1)N(CCCC(=O)NCc1cccnc1)C(=O)CO2`, the fluorescence fold increase was 1.1 (inactive).

`Cc1cccc(N2CC(C)Cn3c2nc2c3c(=O)n(CC(=O)OCc3ccccc3)c(=O)n2C)c1` (stereo not given): the fluorescence fold increase was 1.1 (inactive). `COc1ccc(NC(=O)CN2CCN(S(=O)(=O)c3ccc(F)cc3)CC2)cc1Cl`: the fluorescence fold increase was 1.01 (inactive). `CCCOC(=O)c1cc2ccccc2oc1=O`: the fluorescence fold increase was 1.51 (inactive). As for `CC(=O)Nc1cc2ccc(OC(C)=O)cc2oc1=O`, the fluorescence fold increase is 2.1 (active).

For the molecule `CCOc1ccc(N(CC(=O)OC)S(=O)(=O)c2c(C)noc2C)cc1`, the fluorescence fold increase was 1.1 (inactive). Regarding `Cc1occc1C(=O)Nc1nnc(-c2ccncc2)s1`, the fluorescence fold increase is 2.2 (active). Regarding `Cc1ccccc1NC(=O)c1ccccc1`, the fluorescence fold increase was 1.09 (inactive). As for `O=C(NCc1ccc(Cl)cc1)c1cc2c(nc3sccn32)s1`, the fluorescence fold increase was 2.6 (active). For `Cc1ccc(OCc2nc(C#N)c(N3CCCC3)o2)cc1`, the fluorescence fold increase is 1.03 (inactive). Regarding `O=C(C1CCN(S(=O)(=O)Cc2ccccc2)CC1)N1CCCc2ccccc21`, the fluorescence fold increase is 1.08 (inactive).

For the molecule `O=c1oc2c(CN3CCCCC3)c(O)ccc2c2c1CCCCC2`, the fluorescence fold increase was 2.34 (active). As for `COc1cc(-c2nc(-c3ccncc3)no2)cc(OC)c1OC`, the fluorescence fold increase is 1.03 (inactive). The value for `c1ccc(-n2ncc3c2ncn2c(CSc4nc5ccccc5s4)nnc32)cc1` was 1.81 (inactive); that for `Cc1ccc(C(=O)OCC(=O)NCc2ccc3c(c2)OCO3)s1` was 0.99 (inactive). For the molecule `O=C(NCc1ccccn1)Nc1ccc(F)cc1`, the fluorescence fold increase was 1.14 (inactive).

Regarding `CC(Nc1nc(N2CCCC2)nc2ccccc12)c1ccccc1` (stereo not given), the fluorescence fold increase was 2.43 (active).

As for `COc1ccc2[nH]c(=O)c(-c3noc(-c4ccc(F)cc4)n3)cc2c1`, the fluorescence fold increase is 1.38 (inactive). `COc1ccc(-c2c3c(=O)n(C)c(=O)n(C)c3cn2NC(C)=O)cc1`: the fluorescence fold increase was 2.81 (active).

Turning to `COC(=O)c1c(-c2ccc(C)cc2)csc1N`, the fluorescence fold increase was 1.09 (inactive). For the molecule `O=c1cc(Cn2nnc(-c3ccc(Cl)cc3)n2)nc2sccn12`, the fluorescence fold increase was 1.22 (inactive). With `Fc1c(F)c(C(F)(F)F)c(F)c(F)c1N1CCN(c2ccc3nnc(C(F)(F)F)n3n2)CC1`, the fluorescence fold increase is 1.93 (inactive). The value for `CS(=O)(=O)N1CCN(C(=O)c2cc3ccccc3oc2=O)CC1` was 1.14 (inactive); that for `COc1ccc(OC)c(C(=O)c2coc3ccc(O)c(CN4CCOCC4)c23)c1` was 1.03 (inactive). As for `COc1ccc(OC)c(CNC(=O)CCc2nc(-c3cccs3)no2)c1`, the fluorescence fold increase was 1.09 (inactive). With `Cc1cccc(N=C2NC(=O)CS2)c1C`, the fluorescence fold increase is 1.01 (inactive).

`C=CCNC(=O)CCCOc1cccc(C)c1`: the fluorescence fold increase is 1.09 (inactive). Next, `Cc1occc1C(=O)Nc1cccc(Cn2cccn2)c1`: 1.14 (inactive); `Cc1cc(C(=O)O)c(S(C)(=O)=O)s1`: 1.04 (inactive); `CC(=NCC1CCCO1)c1c(O)[nH]c(=O)[nH]c1=O` (stereo not given): 1.14 (inactive). In the case of `CCCC(=O)N=c1sc2cccc(F)c2n1C`, the fluorescence fold increase was 1.09 (inactive).

On to `O=C(O)CC(c1ccccc1)n1cnnn1` (stereo not given), for which the fluorescence fold increase is 1.14 (inactive). With `O=C(c1cc(-c2cccs2)on1)N1CCCCC1`, the fluorescence fold increase is 1.16 (inactive). In the case of `CCCn1c(=NC(C)=O)c(C(=O)OCC)cc2c(=O)n3ccccc3nc21`, the fluorescence fold increase is 3.86 (active). `CCCS(=O)(=O)N1CCC(C(=O)NCCc2ccc(OC)c(OC)c2)CC1`: the fluorescence fold increase was 1.09 (inactive). For the molecule `CN1C(=O)c2ccc(NC(=O)c3c(F)c(F)c(F)c(F)c3F)cc2C1=O`, the fluorescence fold increase is 2.11 (active).
